Data reported in publication PMC6792352, “Limited Chemical Structural Diversity Found to Modulate Thyroid Hormone Receptor in the Tox21 Chemical Library” (Environmental Health Perspectives, 2019).
Where a name gives a salt, the structure may show the parent alone.

The molecules below were run on thyroid hormone receptor (endogenous TRα and TRβ). Conditions: read-out: Average AC50 (uM) GH3-TRE-Antag, antagonist mode, 1 nM T3, no GH3 cytotoxicity hit.
Design: species or system GH3-TRE-Luc (rat pituitary); GH3-TRE-Luc luciferase reporter, antagonist mode against 1 nM T3, loss of signal, qHTS

SMILES	AC50 [µM]
CC[C@@H]1/C=C(\C)C[C@H](C)C[C@H](OC)[C@H]2O[C@@](O)(C(=O)C(=O)N3CCCC[C@H]3C(=O)O[C@H](/C(C)=C/[C@@H]3CC[C@H](Cl)[C@H](OC)C3)[C@H](C)[C@@H](O)CC1=O)[C@H](C)C[C@@H]2OC [Pimecrolimus]	16
CCN(Cc1c(F)cccc1Cl)c1c([N+](=O)[O-])cc(C(F)(F)F)cc1[N+](=O)[O-] [Flumetralin]	39.8
COc1cccc(C(=O)NN(C(=O)c2cc(C)cc(C)c2)C(C)(C)C)c1C [Methoxyfenozide]	55.4
CCCCNc1ccc(C(=O)OCCN(CC)CC)cc1 [Depolipon]	21
O=C(N/N=C/c1ccc([N+](=O)[O-])o1)c1ccc(O)cc1 [Nifuroxazide]	13.7
c1ccc(-c2nc[nH]c2-c2ccccc2)cc1 [4,5-Diphenylimidazole]	24.1
CCOC(=O)c1c(N)sc2c1CCN(Cc1ccccc1)C2 [Tinoridine]	37.8
CCCC(=O)OC[C@@H](OC(=O)CCC)[C@@H](OC(=O)CCC)[C@H](Cn1c2nc(=O)[nH]c(=O)c-2nc2cc(C)c(C)cc21)OC(=O)CCC [Riboflavin tetrabutyrate]	42
CCCN(CCC)S(=O)(=O)c1ccc(C(=O)O)cc1 [Probenecid]	4.15
CNc1cc(OC)c(C(=O)N[C@@H]2CCN(Cc3ccccc3)[C@@H]2C)cc1Cl (racemic) [Nemonapride]	36.4
NC(=O)Nc1ccc(Cl)c(Cl)c1 [3,4-Dichlorophenylurea]	52.4
COc1ccc(Cc2nccc3cc(OC)c(OC)cc23)cc1OC [Papaverine hydrochloride]	15.6
O=C1/C(=C/c2cccs2)CCC/C1=C\c1cccs1 [Tenylidone]	46.5
c1ccc(Nc2ccccc2)cc1 [Diphenylamine]	83.1
CCCCCCCCCCCCCC(=O)O [Tetradecanoic acid]	52.3
O=c1oc2ccccc2c(O)c1C1CCCc2ccccc21 (stereo not drawn) [Coumatetralyl]	> 90
CN(C)CCN1C(=O)c2ccccc2N(C)c2ccccc21 [Dibenzepin hydrochloride]	36.6
COCc1c(C(C)C)nc(C(C)C)c(/C=C/[C@@H](O)C[C@@H](O)CC(=O)O)c1-c1ccc(F)cc1 [Cerivastatin sodium]	13.7
Nc1ccc(C(=O)Oc2ccccc2)c(O)c1 [Phenyl 4-aminosalicylate]	49.5
Nc1cc(Cl)c(N)c(Cl)c1 [2,6-Dichloro-1,4-benzenediamine]	78

SMILES	AC50 [µM]
O=C(O)c1nn(Cc2ccc(Cl)cc2Cl)c2ccccc12 [Lonidamine]	> 50
O=C(CCCCCCCCC#CI)Oc1ccccc1 [Phenyl 11-iodo-10-undecynoate]	21.5
CNC(=O)c1ccccc1Sc1ccc2c(/C=C/c3ccccn3)n[nH]c2c1 [Axitinib]	0.777
CC(C)[C@@H](C)/C=C/[C@@H](C)[C@H]1CC[C@H]2/C(=C/C=C3\C[C@@H](O)CC[C@@H]3C)CCC[C@]12C [Dihydrotachysterol]	26.8
CO/N=C(/C(=O)OC)c1ccccc1COc1ccccc1C [Kresoxim-methyl]	3.65
COC(=O)c1c(Cl)c(Cl)c(C(=O)OC)c(Cl)c1Cl [Chlorthal-dimethyl]	72.5
CC1=C(C)S(=O)(=O)CCS1(=O)=O [Dimethipin]	86.8
C[C@]12CCC(=O)C=C1[C@@H]1C[C@@H]1[C@H]1[C@@H]3[C@@H]4C[C@@H]4[C@@]4(CCC(=O)O4)[C@@]3(C)CC[C@@H]12 [Drospirenone]	21.9
c1ccc2c(c1)Cc1ccccc1-2 [Fluorene]	55.8
CC(=O)O[C@]1(C(C)=O)CC[C@H]2[C@@H]3C[C@H](C)C4=CC(=O)CC[C@]4(C)[C@H]3CC[C@@]21C [Medroxyprogesterone acetate]	28
CC/C=C\CCOC(=O)c1ccccc1 [(3Z)-Hex-3-en-1-yl benzoate]	73.9
OC[C@H](Cc1cccc(O)c1)[C@H](CO)Cc1cccc(O)c1 [(-)-Enterodiol]	> 90
OCc1c[nH]c2ccccc12 [Indole-3-carbinol]	58.4
CCN(CC)C(=O)N[C@H]1C[C@@H]2c3cccc4[nH]cc(c34)C[C@H]2N(C)C1 [Terguride]	22.1
O=c1[nH]c(=O)n([C@H]2C[C@H](O)[C@@H](CO)O2)cc1F [Floxuridine]	4.49
NC(=S)NC(N)=S [2,4-Dithiobiuret]	45
Cc1ccccc1C(=O)Nc1cccc(OC(C)C)c1 [Mepronil]	48.2
O=C(O)c1ccccc1Nc1cccc(C(F)(F)F)c1 [Flufenamic acid]	29.6
OC(CN1CCC(Cc2ccc(F)cc2)CC1)c1ccc(Cl)cc1 (stereo not drawn) [Eliprodil]	19.5
